ASK1 primary: inhibitors of human ASK1 kinase; 22,000 tested, 0.99% active; AlphaScreen MKK6 phosphorylation by ASK1, luminescence; AID 1159602; inhibition, % at 7.44 µM; Q99683; in the data active = inhibition above about 35%;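 note: 0% = median of compound wells and 100% = no enzyme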
ULK1 inh: inhibitors of human ULK1 kinase. AlphaScreen Atg13 phosphorylation by ULK1, luminescence. inhibition, % at 5.96 µM. O75385. 30,000 tested, 1.9% active; in the data active = inhibition above about 43%;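 note: 0% = median of compound wells and 100% = no enzyme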
Target sequence (O75385 whole entry, looked up): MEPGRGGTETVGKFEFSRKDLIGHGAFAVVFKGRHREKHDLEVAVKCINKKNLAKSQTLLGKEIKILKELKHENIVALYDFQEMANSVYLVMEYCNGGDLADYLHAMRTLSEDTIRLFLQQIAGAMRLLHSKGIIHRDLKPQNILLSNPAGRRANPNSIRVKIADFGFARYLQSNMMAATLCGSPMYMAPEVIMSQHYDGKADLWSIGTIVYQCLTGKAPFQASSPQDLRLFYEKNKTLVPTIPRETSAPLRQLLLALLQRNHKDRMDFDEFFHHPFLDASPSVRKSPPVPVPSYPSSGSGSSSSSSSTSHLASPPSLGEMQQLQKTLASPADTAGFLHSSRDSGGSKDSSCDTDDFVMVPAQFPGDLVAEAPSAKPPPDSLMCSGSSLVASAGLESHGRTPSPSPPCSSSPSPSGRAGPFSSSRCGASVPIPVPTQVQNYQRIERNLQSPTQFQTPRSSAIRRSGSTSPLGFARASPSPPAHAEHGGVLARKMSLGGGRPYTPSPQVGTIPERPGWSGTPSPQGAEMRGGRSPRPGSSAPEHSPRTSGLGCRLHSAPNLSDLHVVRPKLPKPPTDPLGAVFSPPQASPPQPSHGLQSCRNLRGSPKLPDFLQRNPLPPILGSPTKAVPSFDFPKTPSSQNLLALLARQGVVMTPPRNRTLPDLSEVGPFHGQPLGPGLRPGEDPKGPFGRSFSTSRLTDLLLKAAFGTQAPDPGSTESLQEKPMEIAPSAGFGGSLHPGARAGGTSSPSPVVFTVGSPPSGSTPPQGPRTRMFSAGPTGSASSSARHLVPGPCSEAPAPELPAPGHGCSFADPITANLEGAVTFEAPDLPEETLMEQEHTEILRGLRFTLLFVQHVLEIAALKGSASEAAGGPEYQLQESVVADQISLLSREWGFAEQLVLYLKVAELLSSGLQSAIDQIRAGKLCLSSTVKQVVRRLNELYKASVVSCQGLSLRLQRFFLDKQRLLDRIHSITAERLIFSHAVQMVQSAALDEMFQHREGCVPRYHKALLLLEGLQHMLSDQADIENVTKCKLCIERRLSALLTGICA
AlphaScreen intf: counter-screen for ASK1 inhibitors: AlphaScreen optical interference | shares compounds with ASK1 primary | IC50, µM | AlphaScreen TruHits beads, signal interference counterscreen | 220 tested, 20% active;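 active = IC50 of 10 µM or lower in the counterscreen; inactive = IC50 above 10 µM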;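 note: loss of AlphaScreen light from TruHits beads alone with no ASK1 enzyme present; potency of signal reduction so a low IC50 flags an assay artifact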
Active calls of the source: *; i = inactive; . = no result given. Compounds with a hit are over-represented: about 2.5% of the library has one in this group of screens.

SMILES	ASK1 primary	ULK1 inh	others
Oc1cccc2[nH]ccc12	.	19.7
Cc1nc2ccccc2n1CC(=O)N/N=C\c1ccncc1	.	-1.5
O=C(Cc1cn(-c2ccc(Nc3nccc4ccccc34)nn2)c2ccccc12)Nc1ccc2c(c1)OCO2	45.5*	9.5	AlphaScreen intf=>21.6
O=C(Nc1ccc2c(c1)OCO2)c1cccc(N2CCCC2CO)n1 (stereo not given)	8.5	6.3
CC(C)n1cnc2c(Nc3ccc(N4CCOCC4)cc3)nc(Nc3ccc(-n4ccnc4)cc3)nc21	36.0*	67.3*	AlphaScreen intf=>19.1
Cc1cc(Nc2ccc(N3CCOCC3)cc2)nc(Nc2ccccc2)n1	42.0*	6.6
C=CCN1CCN(c2c(Cl)cccc2NS(=O)(=O)c2ccc(C)cc2)CC1	-9.8	9.4
CNC(=O)c1cc(F)c(F)cc1Nc1cc(Nc2ccc3c(c2)CC(=O)N3)ncc1C(F)(F)F	8.9	30.0
CNC(=O)c1ccccc1Nc1cc(Nc2ccc(N3CCOCC3)cc2OC)ncc1Br	-0.5	85.7*
O=C(NC1CC1)c1ccc(-c2nc(NCc3cccc(C(F)(F)F)c3)c3ncn(-c4ccccc4)c3n2)cc1	44.7*	-5.6	AlphaScreen intf=>19.9
Cc1cnc(Nc2ccc3ncccc3c2)nc1NC1CC1	7.6	70.8*
FC(F)(F)c1ccc(Cn2cnc3c(Nc4ccc5c(c4)OCO5)nc(Nc4ccc(N5CCOCC5)cc4)nc32)cc1	62.1*	3.1	AlphaScreen intf=i
COc1ccc2c(c1)CC(C(=O)Nc1ccc(-c3cn[nH]c3)cc1OCCOCc1ccccc1)CO2 (stereo not given)	42.9*	17.3	AlphaScreen intf=>19.2
Cc1cc(NCc2ccccc2)nc(Nc2ccc(N3CCOCC3)cc2)n1	24.4	10.9
CC(C)n1cnc2c(NCCOc3ccccc3)nc(Nc3nc4ccccc4n3C)nc21	13.7	-18.5
COc1ccc(-c2nc(Nc3cc(OC)c(OC)c(OC)c3)nc(OC)n2)cc1	8.9	-6.3
Cc1[nH]ncc1-c1ccc2nc(NC(=O)C3COc4ccc(F)cc4C3)sc2c1 (stereo not given)	38.7*	14.1	AlphaScreen intf=>19.2
Cc1cc(-c2ccc(N=Nc3ccc4c(S(=O)(=O)O)cc(S(=O)(=O)O)c(N)c4c3O)c(C)c2)ccc1N=Nc1ccc2c(S(=O)(=O)O)cc(S(=O)(=O)O)c(N)c2c1O	.	57.4*
COc1ccc(N2CCN(S(=O)(=O)CCNC(=O)C3CCCC3)CC2)cc1	.	6.8
CC(NCCc1cccs1)c1ccc2c(c1)CC(c1nc3ccc(-c4ccnc(N)n4)cc3[nH]1)CO2 (stereo not given)	3.0	-4.6
CCCNc1nc(Nc2nc3ccccc3n2C)nc2c1ncn2CCN1CCCC1=O	-13.9	0.7
CC(C(=O)Nc1cnn(-c2cccc(C(=O)Nc3ccc(N4CCOCC4)cc3)c2)c1)c1ccccc1 (stereo not given)	-11.1	-12.3
CCCNc1nc(Nc2ccc(N3CCOCC3)cc2)nc2c1ncn2Cc1ccc(C(F)(F)F)cc1	40.2*	-2.5	AlphaScreen intf=i
Cc1cc(Nc2cc(Nc3ccccc3C(N)=O)ccn2)ccc1N1CCOCC1	6.8	6.0
Cc1cccc(OCC(=O)NNC(=S)NCc2ccccc2)c1	.	-5.4
SMILES	ASK1 primary	ULK1 inh	others
c1cc(NC2CC2)nc(NCc2ccc3c(c2)OCO3)n1	6.9	-6.2
Nc1cc(N2CCN(c3ccccn3)CC2)ncn1	-23.4	-14.4
OC[C@H]1OC(O)[C@H](O)[C@@H](O)[C@H]1O (stereo not given in full)	.	9.9
COc1cc(Nc2nc(-c3ccc(C(N)=O)cc3)ncc2C)cc(OC)c1OC	61.3*	54.6*	AlphaScreen intf=>19.4
O=C(NC1CC1)c1ccc(-c2nc(NCc3cccc(C(F)(F)F)c3)c3ncn(-c4ccsc4)c3n2)cc1	7.6	-18.8
CNC(=O)c1ccccc1Nc1cc(NC(=O)CCc2ccccc2)ncc1C(F)(F)F	15.5	34.9
Cc1ccc(C(=O)NCc2nc(-c3ccncc3)n[nH]2)s1	16.8	0.8
Cc1ncn(-c2ccc(Nc3nccc(-c4ccc(N5CCC6(CC5)OCCO6)c(C#N)c4)n3)cc2)n1	1.3	-0.6
CCOC(=O)CSc1nnc(CNc2cc(Cl)ccc2Cl)n1C	.	-7.6
Cc1cnc(-c2cccc(N)c2)nc1Nc1ccc(N2CCOCC2)cc1	51.4*	-9.8	AlphaScreen intf=>17.8
Cn1cccc(-c2ccc(Nc3nccc(-c4ccc5nc(C6CC6)[nH]c(=O)c5c4)n3)cc2)c1=O	-9.8	36.9
COc1ccc(-c2cc(C(=O)NCCN3CCOCC3)ccn2)cn1	0.3	-0.4
Cc1ccc(-c2ncn(-c3ccc(Nc4ncc(Cl)c(-c5ccnn5C)n4)cc3)n2)cn1	42.9*	6.9	AlphaScreen intf=>19.2
Cc1nc(-c2ccc3cnc(Nc4ccc(-n5cnc(N6CCOCC6)n5)cc4)nc3c2)n[nH]1	-20.5	19.1
CC(C)CNC(=O)c1ccc2c(c1)CC(c1nc3ncc(-c4ccnc(N)n4)cc3[nH]1)CO2 (stereo not given)	42.3*	22.5	AlphaScreen intf=>19.2
Nc1nccc(Nc2ccnc(Nc3ccc(N4CCOCC4)cc3)c2)n1	17.5	43.3*
c1ccc(Oc2ccc(Nc3nc(-c4ccc(N5CCOCC5)nc4)nc4nc[nH]c34)cc2)cc1	3.2	-34.0
CNC(=O)c1ccccc1Nc1cc(Nc2cccnc2)ncc1C(F)(F)F	-1.0	61.2*
CNC(=O)c1cc(F)c(F)cc1Nc1cc(Nc2ccc(N3CCOCC3)cc2OC)ncc1C(F)(F)F	7.5	69.0*
Cc1cc(NCc2cccc(C(F)(F)F)c2)nc(Nc2ccncc2)n1	-28.0	-13.0
O=C(Nc1ccc(N2CCOCC2)cc1)c1cncc(-c2ccc(N3CCOCC3)nc2)c1	10.5	15.4
O=C(Nc1cccc(Nc2nccc(-c3ccc4nc(C5CC5)[nH]c(=O)c4c3)n2)c1)N1CCCC1	0.8	50.6*
O=C(Nc1ccc2[nH]ncc2c1)C1CCNCC1	-2.0	55.9*
CCCNc1nc(Oc2ccccc2)ncc1C	-2.9	7.2
O=C(C1CCC(Nc2nccc(-c3ccc4nc(C5CC5)[nH]c(=O)c4c3)n2)CC1)N1CCCC1 (stereo not given)	-5.7	23.2
SMILES	ASK1 primary	ULK1 inh	others
COc1ccc(-c2nc(C)cc(NCc3cccc(C(F)(F)F)c3)n2)cc1	-2.5	6.9
CN(C)c1cccc(Nc2nc(NCCc3ccc(O)cc3)c3ncn(-c4ccsc4)c3n2)c1	29.3	14.9
COc1cc(N2CCOCC2)ccc1Nc1cc(-c2cnn(C)c2)c(Cl)cn1	-12.4	3.4
Nc1ccc(NC(=O)c2cccc(I)c2)cc1	.	9.6
CNC(=O)c1cnccc1Nc1cc(Nc2ccc3c(c2)CC(=O)N3)ncc1C(F)(F)F	-1.3	19.0
CCCN[C@@H](/C(=C/CCO)c1ccsc1)c1cccc(Cl)c1	2.2	5.0
Cc1cnc(Nc2ccc(N3CCOCC3)cc2)nc1Nc1ccccc1	15.2	30.3
Cc1cc(NCCN(C(C)C)C(C)C)nc(-c2csc3ccccc23)n1	-3.2	7.3
O=c1[nH]cccc1-c1ccc(Nc2nccc(-c3ccc4nc(C5CC5)[nH]c(=O)c4c3)n2)cc1	42.9*	70.3*	AlphaScreen intf=>19.2
CC(C)n1c(Nc2ccncn2)nc2c(NC3CCN(Cc4ccccc4)CC3)ncnc21	-7.2	21.1
Cc1ncn(-c2ccc(Nc3ncc4cccc(-c5cccc(F)c5)c4n3)cc2)n1	-7.1	0.9
Nc1nc(NCc2ccc3c(c2)OCO3)cc(Nc2ccc(N3CCOCC3)cc2)n1	33.0	15.9
O=C1c2c(O)cccc2C(C2OC(CO)[C@@H](O)[C@H](O)[C@H]2O)c2cc(CO)cc(O)c21 (stereo not given in full)	.	-1.3
Cc1cnc(-c2csc3ccccc23)nc1Nc1ccc(N2CCOCC2)cc1	42.5*	-11.4	AlphaScreen intf=>20.1
